Screening results: PubChem BioAssay, several laboratories
A selection: hits, their analogues and other compounds. The true share with any hit is near 4.8%.
Hsp70 act: Hsp70 transcriptional activators, primary screen, cell-based, HeLa, Hsp70 promoter luciferase, luminescence, 10 µM. HeLa Hsp70 promoter luciferase reporter; scaled: vehicle 0, proteasome-inhibitor control 100%. activation, % at 10 µM. actives 0.04% (n = 200,000). AID 1203, 2008;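 active = activation above the mean across all tested compounds plus 3 SD, cutoff set per campaign, cut at about 5.5% in these data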;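 note: 100% = MG132 at 30 µM as the positive control and 0% = DMSO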
NF-kB neuron act: activators of NF-kB expression in neurons, primary screen, cell-based, HTS; human neuronal cells, NF-kB reporter expression; active compounds read high; fold change at 12.5 µM; actives 1.6% (n = 190,000); in the data active = fold change above about 3.3
STAT1 activator: STAT1 signaling activators, primary screen, cell-based, HTS, luciferase reporter. NIH 3T3 STAT1-luciferase reporter, IFN-gamma, luminescence; 100% = IFN-gamma alone, no compound. activation (% of control), % at 5.5 µM. actives 2.6% (n = 200,000);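 active = activation above the screen-wide mean activation plus 3 SD, cut at about 130% in these data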;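 note: raw ratio to IFN-gamma control signal so 100% means no change and 0% no light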
Wee1 degr inh: Wee1 degradation inhibitors, primary screen, cell-based, HeLa, Wee1K328M-luciferase, luminescence; HeLa Luc-Wee1K328M stability; 100% = proteasome inhibitor MG132 effect; reporter increase, % at 5 µM; actives 1.2% (n = 220,000); AID 1321, 2008;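 active = activation above the mean of all tested compounds plus 3 SD, set per screening run, cut at about 8.8% in these data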;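 note: cells exposed to compound for 20 h before luminescence read; 0% = DMSO alone and 100% = MG132 at 30 µM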
Target sequence (P30291 whole entry K328M): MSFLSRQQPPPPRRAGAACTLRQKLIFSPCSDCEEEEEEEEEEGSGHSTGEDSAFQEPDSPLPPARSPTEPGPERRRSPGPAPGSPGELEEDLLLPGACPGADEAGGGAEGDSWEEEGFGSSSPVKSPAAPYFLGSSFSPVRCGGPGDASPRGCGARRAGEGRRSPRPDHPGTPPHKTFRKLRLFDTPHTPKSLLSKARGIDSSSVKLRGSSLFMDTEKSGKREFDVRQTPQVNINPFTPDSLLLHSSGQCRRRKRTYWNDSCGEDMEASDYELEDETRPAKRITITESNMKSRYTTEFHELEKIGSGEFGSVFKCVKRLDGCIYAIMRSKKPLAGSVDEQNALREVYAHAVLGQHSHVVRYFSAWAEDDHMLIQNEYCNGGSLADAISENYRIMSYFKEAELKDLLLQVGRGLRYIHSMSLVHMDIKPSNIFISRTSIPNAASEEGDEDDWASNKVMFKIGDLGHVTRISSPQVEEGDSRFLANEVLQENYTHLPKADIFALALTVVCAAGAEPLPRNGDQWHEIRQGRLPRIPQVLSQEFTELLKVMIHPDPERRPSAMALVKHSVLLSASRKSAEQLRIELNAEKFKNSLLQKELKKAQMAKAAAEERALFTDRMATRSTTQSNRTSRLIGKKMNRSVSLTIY
APP 5'UTR act: activators of APP 5'UTR luciferase reporter, primary screen, SH-SY5Y cells | actives 1% (n = 190,000) | SH-SY5Y APP 5'UTR luciferase reporter, luminescence; zero percent = DMSO vehicle wells | activation, % at 2 µM;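 active = activation above a set limit, based on mean plus 3 SD of controls, cut at about 140% in these data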
APP transl inh: inhibitors of APP translation via 5'UTR reporter, primary screen, APP 5'UTR luciferase, SH-SY5Y cells | SH-SY5Y APP 5'UTR-luciferase reporter, luminescence | inhibition, % at 2 µM | actives 0.82% (n = 190,000) | AID 1285, 2008;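 active = inhibition above a set limit, derived from the sample mean plus 3 SD, cut at about 45% in these data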
Wee1 stab conf: Wee1 degradation inhibitors, confirmation, cell-based, HeLa, Wee1K328M-luciferase, luminescence, triplicate; shares compounds with Wee1 degr inh; HeLa Luc-Wee1K328M degradation; vehicle 0%, proteasome-blocked wells 100%; activation, % at 5 µM; actives 4% (n = 1,100); in the data active = activation above about 8.9%
* = called active by the depositor; / = no result shown.

SMILES	Hsp70 act	NF-kB neuron act	STAT1 activator	Wee1 degr inh	APP 5'UTR act	APP transl inh	Wee1 stab conf
CCOC(=O)C1=C(N)Oc2c(c(=O)[nH]c3ccccc23)C1c1ccccc1 (centres undefined)	-0.1	1.28	106.8	4.3	-13.2	13.2	/
O=C(NCc1ccc(F)cc1)c1ccccc1OCc1ccccc1	0.3	0.68	103.2	19.6*	10.7	-10.7	0.9
O=C(Nc1ncc(Cc2ccccc2)s1)C1CCCO1 (centres undefined)	0.0	4.11*	123.3	11.0*	121.0	-121.0	0.2
CCn1c(SCC(=O)N/N=C(/C)c2ccncc2)nc2ccccc21	/	/	/	14.7*	/	/	6.3
CN(C)c1ccc(P(=O)(OC2CCCCC2)C(O)c2cccnc2)cc1 (centres undefined)	-0.2	1.18	104.3	12.5*	/	/	3.9
COc1ccccc1N1CCN(C(=O)c2ccc(S(=O)(=O)N3CCCCCC3)cc2)CC1	-0.4	0.68	96.3	10.9*	26.5	-26.5	-0.5
CC(=O)c1cccc(N(C(=O)CNC(=O)c2ccco2)C(C(=O)NCc2ccco2)c2ccccc2)c1 (centres undefined)	-0.5	1.12	98.3	18.5*	6.1	-6.1	-2.8
Cc1ccc(Nc2nc(C(=O)NCc3ccco3)cs2)cc1	-0.1	1.16	102.3	0.4	-6.3	6.3	/
COCCn1cc(C(=O)NCCCN2CCC(C)CC2)c2c3ccccc3n(C)c2c1=O	-0.3	1.06	92.1	13.6*	33.7	-7.7	0.9
CN(c1ccccc1)S(=O)(=O)c1ccc(C(=O)OCC(=O)NCc2ccco2)cc1	-0.1	0.95	99.5	0.7	-6.4	6.4	/
O=C(c1ccc(F)cc1)C(CCCCCC(CN1CCOCC1)C(=O)c1ccc(F)cc1)CN1CCOCC1 (centres undefined)	-0.4	1.55	105.0	1.0	3.9	-3.9	/
CC(C)COc1ccc(C(=O)Nc2ccc([N+](=O)[O-])cc2)cc1	0.6	1.18	115.1	-4.1	16.4	-16.4	/
C=CCNc1cnn(CC(C)=O)c(=O)c1Br	-0.1	1.25	100.4	-1.9	-4.8	4.8	/
COc1ccc(OC)c(NC(=S)N2CCN(C/C=C/c3ccccc3)CC2)c1	-0.1	0.74	106.5	-0.8	-5.8	5.8	/
CCN(CC)CCNC1=NCCn2c1cc1cc(OC)ccc12	-0.3	0.7	93.8	-0.9	13.4	-13.4	/
O=C(CCSCc1ccccc1F)NCc1cccs1	-0.3	1.01	107.4	10.9*	-8.8	8.8	0.3
COc1ccc(NC(=O)CSCC(=O)NCCc2ccccn2)cc1	0.0	1.04	103.3	16.3*	-1.1	1.1	-1.5
Cc1cccc(N(C(=O)CNC(=O)c2ccco2)C(C(=O)NCC2CCCO2)c2ccccc2)c1 (centres undefined)	-0.3	0.55	102.7	-0.7	17.4	-17.4	/
O=C(COc1ccc(C(=O)c2ccc(F)cc2)cc1)NCc1ccc(F)cc1	-0.3	1.72	98.2	10.9*	-18.8	18.8	13.8*
CNS(=O)(=O)c1cccc(C(=O)OCC(=O)Nc2ccc(Cl)cn2)c1	/	/	/	12.0*	/	/	1.5
O=[N+]([O-])c1ccccc1/C=N/n1c(C(F)(F)F)n[nH]c1=S	0.0	1.1	92.2	12.0*	-6.0	6.0	0.7
Cc1cc(COc2ccccc2O)on1	0.1	1.08	103.7	-2.3	-12.2	12.2	/
Fc1ccccc1/C=N/Nc1ncnc2ccccc12	0.3	7.91*	127.2	11.5*	76.2	-76.2	2.9
COc1cc(/C=N/NC(=O)CCC(=O)Nc2ccc(C)cc2)ccc1O	0.1	1.04	96.9	-1.4	21.6	-21.6	/
COc1ccc(C2C(C(C)=O)=C(O)C(=O)N2c2nccs2)cc1OC (centres undefined)	0.0	1.05	100.4	-0.3	5.5	-5.5	/
SMILES	Hsp70 act	NF-kB neuron act	STAT1 activator	Wee1 degr inh	APP 5'UTR act	APP transl inh	Wee1 stab conf
Oc1c(CN2CCOCC2)ccc2ccccc12	0.1	1.13	97.1	11.1*	16.8	-16.8	-0.3
CC1CC2C3CCC4=CC(=O)C=CC4(C)C3(F)C(O)CC2(C)C1(O)C(=O)CO (centres undefined)	/	/	/	6.7	/	/	/
NS(=O)(=O)c1ccc(NC(=S)NC(=O)c2cccs2)cc1	/	/	/	19.2*	/	/	3.1
C=CCNC(=S)NNc1nc(Nc2ccccc2)nc(N2CCCCC2)n1	-0.3	0.97	110.8	11.3*	-5.2	5.2	0.7
COc1ccc(OC)c2sc(N3CCN(c4ccccc4)CC3)nc12	-0.2	/	104.3	21.8*	0.7	-0.7	0.9
CCN(CC)c1ccc(/C=N/NC(=O)c2ccoc2C)cc1	/	/	/	15.8*	/	/	0.0
CCN1CCN(c2nc(Nc3ccc(OC)cc3)nc(N)c2[N+](=O)[O-])CC1	/	/	/	11.6*	/	/	0.9
Cc1cc(O)c(NC(=O)c2cc([N+](=O)[O-])ccc2Cl)cc1C	0.2	1.51	105.9	44.9*	-10.7	10.7	3.6
CCOc1ccc(-c2nnc(N(CC)C(=O)C3CCC3)s2)cc1	0.7	1.72	109.4	5.3	3.1	-3.1	/
Cc1nnc(NC(=O)Cn2cnc3c2c(=O)n(C)c(=O)n3C)s1	-0.6	1.25	113.7	11.7*	-13.3	13.3	0.0
Cc1ccc(O)c(C2=NCCNC(C(F)(F)F)=C2)c1	-0.3	1.15	108.9	1.9	-2.1	2.1	/
Cn1c(=O)c2c(nc(NCCO)n2C)n(C)c1=O	-0.2	1.04	99.7	2.7	6.0	-6.0	/
COc1cc2c(cc1NC(=O)C(C)Sc1ccc(NC(C)=O)cc1)oc1ccccc12 (centres undefined)	-0.1	0.44	87.2	-2.2	-14.2	14.2	/
C=CCNC(=S)N1CCN(S(=O)(=O)c2ccc(C)cc2)CC1	/	/	/	16.6*	/	/	3.4
CN1CCN(C(=O)N2c3ccccc3C=Cc3ccccc32)CC1	-0.3	1.2	105.7	-1.6	-18.6	18.6	/
COc1ccccc1NC(=O)CC(=O)CSc1nnc(-c2ccc(C)cc2)n1-c1ccccc1	-0.3	0.93	106.2	-0.9	-5.0	5.0	/
O=C(C1=C[C@@H](c2coc3ccccc3c2=O)C[C@@H](OCc2ccc(CO)cc2)O1)N1CCN(Cc2ccc3c(c2)OCO3)CC1	0.0	0.43	95.1	22.9*	-17.6	17.6	-1.6
Cc1ccc(NC(=O)CNS(=O)(=O)c2ccc(F)cc2)cc1C	0.0	1.23	99.5	1.8	15.1	-15.1	/
CC(=O)Nc1nc(C)c(CCC2OCCO2)c(=O)[nH]1	/	/	/	11.0*	/	/	-0.5
COc1ccccc1-n1cnnc1SCC(=O)Nc1ncc(Cl)cc1Cl	0.3	1.26	101.6	-2.2	-2.2	2.2	/
COC(=O)c1ccc(C(=O)NC(=S)Nc2nc3c(s2)CCCC3)cc1	-0.4	1.71	124.4	0.0	22.1	-22.1	/
